A selection: hits, their analogues and other compounds. The true share with any hit is near 0.43%.
Rango dissoc inh = qHTS Assay for Inhibitors of RanGTP induced Rango (Ran-regulated importin-beta cargo) - Importin beta complex dissociation; Snurportin-1 (Homo sapiens) + GTP-binding nuclear protein Ran (Homo sapiens) + Importin …; Biochemical FRET Rango-importin beta, RanGTP-induced dissociation; Potency, µM (top dose mostly 46.1 µM); actives 0.071% (n = 340,000); AID 540253, 2011; calls by dose curve; note: nearly all actives have a fitted effect of over 45% in size
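Rango FRET biosensor (snurportin-1 IBB flanked by N-terminal EYFP and C-terminal CFP10) at 0.1 uM, with 0.25 uM importin beta in PBS, 1mM DTT, 0.02% Tween-20, 0.1% BSA. 0.6 uM Ran, 2mM GTP and 0.2 uM RCC1 were then added for 45 min at room temperature. Inhibition read as loss of FRET rise.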
EPAC1 antagonist = qHTS for Antagonist of cAMP-regulated guanine nucleotide exchange factor 3 (EPAC1): primary screen; Potency, µM (series often up to 115 µM), actives largely listed as inhibitors; actives 0.14% (n = 360,000); Rap guanine nucleotide exchange factor 3 (Homo sapiens), O95398; EPAC1 GEF assay, Rap1b-BODIPY-GDP exchange fluorescence; note: nearly all actives have a fitted effect of over 50% in size
EPAC2 ag = qHTS for Agonist of cAMP-regulated guanine nucleotide exchange factor 4 (EPAC2): primary screen. Rap guanine nucleotide exchange factor 4 (Homo sapiens), Q8WZA2. EPAC2 activation, biochemical qHTS; response scale: 100% = 6.5 mM cAMP response. Potency, µM (highest dose often 154 µM), actives largely listed as activators. actives 0.079% (n = 360,000); note: nearly all actives have a fitted effect of over 50% in size
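In this primary screen, activation is scored as increased exchange of BODIPY-GDP from Rap1B by 100 nM EPAC2, with 50 uM GDP as competitor. Signal is normalized to the 6.5 mM cAMP agonist control.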
EPAC2 antag = qHTS for Antagonist of cAMP-regulated guanine nucleotide exchange factor 2 (EPAC2): primary screen. Rap guanine nucleotide exchange factor 4 (Homo sapiens), Q8WZA2. EPAC2 GEF exchange of Rap1B-BODIPY-GDP, fluorescence. Potency, µM (top dose mostly 114 µM), actives largely listed as inhibitors. actives 0.18% (n = 360,000). AID 720708, 2013; note: nearly all actives have a fitted effect of over 45% in size
Rango-impB inh = qHTS Assay for Inhibitors of Rango (Ran-regulated importin-beta cargo) - Importin beta complex formation. Rango CFP/YFP FRET sensor + importin beta, 45 min. actives 0.031% (n = 340,000). Potency, µM (top dose mostly 92.2 µM). AID 540263, 2011; calls by dose curve; note: nearly all actives have a fitted effect of over 15% in size
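Inhibition scored from the CFP 486 nm/YFP 530 nm FRET ratio 45 min after adding 0.125 microM importin beta to 50 nM Rango biosensor preincubated 5 min with compound (room temperature, PBS with DTT, Tween-20, BSA). No-importin wells as positive control.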
EPAC1 ag = qHTS for Agonist of cAMP-regulated guanine nucleotide exchange factor 3 (EPAC1): primary screen; EPAC1 agonist qHTS, biochemical assay; response scale: 100% = response to 6.5 mM cAMP; AID 720707, 2013; Potency, µM (top dose mostly 154 µM), most hits filed as activators; Rap guanine nucleotide exchange factor 3 (Homo sapiens), O95398; actives 0.073% (n = 360,000); note: nearly all actives have a fitted effect of over 60% in size
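Read-out is the fluorescence drop as BODIPY-GDP leaves Rap1B (480 nm excitation, 540 nm emission), recorded every 5 minutes over 30 minutes. Reactions held 100 nM EPAC1, 250 nM Rap1B–BODIPY-GDP and 50 uM GDP, with 6.5 mM cAMP setting full activation.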
Of the large screens only hits and unclear results are named; the others gave an inactive call. Unless noted, calls come from the whole dose curve; as a rule, active = well fitted curve in the direction sought with a large enough effect; inconclusive = small, poorly fitted or top-dose-only effect, or another doubt; inactive = no such curve, though single readings can be large; an effect the other way counts as inactive or inconclusive.

COc1cccc(/C(O)=C/c2nc3ccc(C(=O)NCCc4cccc(C)c4)cc3[nH]c2=O)c1	Rango dissoc inh inconclusive, EPAC2 ag 112µM, Rango-impB inh inconclusive, EPAC1 ag 89µM
O=C(Nc1cccc(C(=O)N2CCOCC2)c1)C1CCCCC1	none (no result: Rango dissoc inh, Rango-impB inh)
COc1cc(C(=O)C(=O)N2CCN(c3ccccc3)CC2)cc(OC)c1OC	none (no result: Rango dissoc inh, Rango-impB inh)
COc1ccccc1N1C(=O)C2C(C(=O)c3ccccc3)=NN(c3ccc(Br)cc3)C2C1=O (stereo not given)	Rango dissoc inh inconclusive, EPAC1 antagonist 35µM, EPAC2 antag 50µM, Rango-impB inh inconclusive
CC1CC1c1ccc(/C=C(\C#N)C(=O)Nc2cc(Cl)ccc2Cl)o1 (stereo not given)	Rango dissoc inh inconclusive, Rango-impB inh inconclusive, EPAC1 ag 89µM
COc1ccccc1Nc1nc(-c2sc(N)nc2C)cs1	none
CCOc1cc(/C=C2\CCC/C(=C\c3cc(Cl)c(O)c(OCC)c3)C2=O)cc(Cl)c1O	Rango dissoc inh 6.5µM, Rango-impB inh inconclusive
COc1ccc(-c2csc(NC(=O)c3ccccc3F)n2)cc1	none
CCS(=O)(=O)C1=NN2C(=N)/C(=C\c3ccc(OCCOc4cccc(OC)c4)c(OC)c3)C(=O)N=C2S1	EPAC1 antagonist inconclusive, EPAC2 antag inconclusive, Rango-impB inh inconclusive
CCc1ccc(S(=O)(=O)Nc2cc(SCC(=O)O)c(O)c3ccccc23)cc1	EPAC1 antagonist 89µM, EPAC2 antag inconclusive, EPAC1 ag inconclusive
CN1CCC/C1=C/C=C1\SC(=S)NC1=O	Rango dissoc inh inconclusive, EPAC2 ag 112µM, Rango-impB inh inconclusive, EPAC1 ag 63µM
Cc1ccc(S(=O)(=O)Nc2nc(-c3ccccc3)cs2)cc1	none
O=C(O)CCN1C(=O)/C(=C\c2cccc(Oc3ccccc3)c2)SC1=S	EPAC1 antagonist inconclusive, EPAC2 antag 79µM
O=C1NC(=S)SC1=Cc1cccs1	EPAC1 antagonist inconclusive, EPAC2 antag inconclusive
CC(C)(C)CNC(=O)C1(C)CCN1C(=O)c1ccccc1CCc1ccccc1 (stereo not given)	none (no result: Rango dissoc inh, Rango-impB inh)
CC(c1nc2ccccc2[nH]1)n1c(=O)c(-c2ccco2)nc2ccccc21 (stereo not given)	none (no result: Rango dissoc inh, Rango-impB inh)
CC1C(=O)N2CCCc3cc(S(=O)(=O)NCCc4ccccc4)cc1c32 (stereo not given)	none
O=S(=O)(NCc1ccccc1)c1ccc(S(=O)(=O)N(Cc2cccs2)CC2CCCO2)cc1 (stereo not given)	Rango dissoc inh inconclusive, EPAC2 ag 40µM, Rango-impB inh inconclusive
COC(=O)C1=CN(Cc2ccc(OC)c(OC)c2)C=C(C(=O)OC)C1c1cccc(F)c1	Rango dissoc inh 5.8µM, EPAC2 antag inconclusive, Rango-impB inh inconclusive
CN(C)c1ccc(/C=C2\SC(=S)N(Nc3ncc(C(F)(F)F)cc3Cl)C2=O)cc1	Rango dissoc inh inconclusive, EPAC2 ag 112µM, Rango-impB inh inconclusive, EPAC1 ag 112µM
COC(=O)C1=CN(Cc2ccc(F)cc2)C=C(C(=O)OC)C1c1cc(OC)c(OC)c(OC)c1	Rango dissoc inh inconclusive, Rango-impB inh inconclusive
CCOC(=O)N(C)c1c(CC)nc2c(OCc3ccc(C(F)(F)F)cc3)cccn12	EPAC1 antagonist inconclusive, EPAC2 antag 35µM (no result: Rango dissoc inh, Rango-impB inh)
COC(=O)C1=CN(Cc2cccs2)C=C(C(=O)OC)C1c1cccc(O)c1	Rango dissoc inh inconclusive, EPAC2 antag 50µM, Rango-impB inh inconclusive
Cc1ccc(C)c(S(=O)(=O)Nc2ccc(C(=O)NCC(c3ccco3)N(C)C)cc2)c1 (stereo not given)	EPAC1 ag 112µM
N#Cc1c(NC(=O)c2ccccc2Cl)n(Cc2ccccc2)c2nc3ccccc3nc12	Rango dissoc inh inconclusive, EPAC1 antagonist 35µM, EPAC2 antag 45µM, Rango-impB inh inconclusive

High-throughput results: PubChem, National Center for Advancing Translational Sciences (NCATS)
